Experimental data as given in PubChem BioAssay AID1224903 (Bradner/Qi Labs at DFCI, 2016).
Hit rate of the full screen: of about 66,000 compounds, about 720 (1.1%) were called active. Rule as the data show it: active = normalised signal below about 0.5; inactive = the rest, inconclusive results apart. The entries come from a sample that favours actives as a whole.

What follows are compounds tested against Chromobox protein homolog 7 (Homo sapiens) (UniProt O95931) (assay: blockers of CBX7 binding to H3K27me3 peptide – biochemical, AlphaScreen, primary screen (AID 1224903)). Details: AlphaScreen His6-CBX7 / biotin-H3K27me3 peptide binding, stronger effect = lower value; z-score: measured here: z-score of CBX7 signal.
Sequence of Chromobox protein homolog 7 (Homo sapiens) (O95931 whole entry, looked up): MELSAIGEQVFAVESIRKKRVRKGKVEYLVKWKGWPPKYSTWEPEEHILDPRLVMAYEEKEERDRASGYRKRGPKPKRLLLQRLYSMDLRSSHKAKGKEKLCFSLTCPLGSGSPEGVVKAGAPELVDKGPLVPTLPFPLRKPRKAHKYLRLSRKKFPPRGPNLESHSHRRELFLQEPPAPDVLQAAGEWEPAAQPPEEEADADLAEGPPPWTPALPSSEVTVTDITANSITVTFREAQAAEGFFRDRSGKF
`Clc1ccc2nc(-c3ccsc3)c(NC(c3ccccc3)c3ccccc3)n2c1` was tested, and the normalised signal (fraction of DMSO) was 1.04 (inactive) and the z-score was 1.58.
In the case of `COc1ccc2[nH]c(C)c(CCNS(=O)(=O)c3cc(Br)ccc3OC)c2c1`, the normalised signal (fraction of DMSO) is reported as 0.363 (active) and the z-score is reported as -0.634.
In the case of `CCCCN(CC)CCCNC(=O)C1CCN(C(=O)c2cc3sccc3n2C)CC1`, the normalised signal (fraction of DMSO) is reported as 0.959 (inactive) and the z-score is reported as -0.744.
With `COC(CNC(=O)c1csc2c1CCCCC2)OC` the normalised signal (fraction of DMSO) was 0.834 (inactive) and the z-score was -2.13.
For `COc1ccc(OC)c(Cc2nc3cc(C)c(C)cc3[nH]c2=O)c1`, the normalised signal (fraction of DMSO) was 0.964 (inactive) and the z-score was -1.09.
`COc1ccccc1NC(=O)c1c(NCc2cccs2)sc2c1CCCC2` was tested, and the normalised signal (fraction of DMSO) was 0.467 (active) and the z-score was -7.46.
With `CC1(C)CC(=O)c2cc(OCC(=O)NCCCN3CCCC3)ccc2O1` the normalised signal (fraction of DMSO) was 0.509 (inactive) and the z-score was -9.7.
For `O=C(NCCCc1nc2ccccc2n1Cc1ccccc1F)c1ccc(F)cc1`, the normalised signal (fraction of DMSO) was 0.957 (inactive) and the z-score was -1.01.
For `O=C(Nc1ccc(-c2nc3ccccc3o2)c(O)c1)c1cccc(F)c1`, the normalised signal (fraction of DMSO) was 1.11 (inactive) and the z-score was 2.16.
With `CCOC(=O)C1CCCN(c2c(N3CC(C)CC(C)C3)c(=O)c2=O)C1` (stereo unspecified) the normalised signal (fraction of DMSO) was 0.898 (inactive) and the z-score was -2.3.
In the case of `Cc1ccc(NC(=O)Cn2cnc3sc(C(=O)Nc4ccc(F)cc4)c(C)c3c2=O)cc1Cl`, the normalised signal (fraction of DMSO) is reported as 1.09 (inactive) and the z-score is reported as 2.71.
With `O=C(NCc1ccccc1)C1C2C=CC3(CN(Cc4ccccc4Cl)C(=O)C13)O2` (stereo unspecified) the normalised signal (fraction of DMSO) was 0.955 (inactive) and the z-score was -2.13.
`COc1ccc(Cn2c(=O)c3cccnc3n(Cc3ccc(C)cc3)c2=O)cc1` was tested, and the normalised signal (fraction of DMSO) was 1.11 (inactive) and the z-score was 1.94.
`CCOC(=O)CNC(=O)c1cc2c(n(-c3ccc(C)cc3)c1=O)CCCC2=O` was tested, and the normalised signal (fraction of DMSO) was 1.19 (inactive) and the z-score was 0.796.
`Nc1nonc1-c1noc(-c2c(F)cccc2F)n1` was tested, and the normalised signal (fraction of DMSO) was 1.09 (inactive) and the z-score was 0.864.
With `O=C1c2ccccc2-c2onc3c(N4CCCC4)ccc1c23` the normalised signal (fraction of DMSO) was 0.367 (active) and the z-score was -9.89.
With `Cc1cccc(N2CCN(C(=O)C3CCC(Cn4c(=O)[nH]c5ccsc5c4=O)CC3)CC2C)c1` (stereo unspecified) the normalised signal (fraction of DMSO) was 1.11 (inactive) and the z-score was 0.523.
`CCCn1cnc2cc(NCc3cc(OC)ccc3OC)ccc21` was tested, and the normalised signal (fraction of DMSO) was 0.919 (inactive) and the z-score was -2.03.
For `CCc1nc2ccc(C(=O)NCC(OC)OC)cc2nc1CC`, the normalised signal (fraction of DMSO) was 1.13 (inactive) and the z-score was 0.801.
For `COc1ccc(-c2nc(-c3ccc(F)cc3)c(-c3ccc(F)cc3)[nH]2)cc1OC`, the normalised signal (fraction of DMSO) was 0.322 (active) and the z-score was -13.4.
In the case of `Cc1ccc(-c2nnc(Nc3ccc(C(=O)N(C)C)cc3)c3ccccc23)cc1S(N)(=O)=O`, the normalised signal (fraction of DMSO) is reported as 1.08 (inactive) and the z-score is reported as 2.41.
`O=C(Nc1ccccc1Cl)N1CCCCC1c1cccnc1` (stereo unspecified) was tested, and the normalised signal (fraction of DMSO) was 0.995 (inactive) and the z-score was -0.051.
`CC1CCC(NC(=O)C2c3ccccc3C(=O)N2Cc2ccc3c(c2)OCO3)CC1` (stereo unspecified) was tested, and the normalised signal (fraction of DMSO) was 1.04 (inactive) and the z-score was 0.918.
